The target in assay [1] is Lysosomal acid glucosylceramidase (Homo sapiens) (UniProt P04062). The assay can be described thus: Glucocerebrosidase-p2 (AID 348; in the data active = potency below about 10 µM; note: potency is the fitted concentration of half-maximal effect). Particulars: purified GBA, blue fluorogenic substrate, 40 min. The method in brief:
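Normal human glucocerebrosidase (0.2 nM) with blue fluorogenic substrate (80 uM final) in citrate/phosphate pH 5.9 with 10mM sodium taurocholate, 0.01% tween-20; 40 min RT, NaOH/glycine stop; fluorescence Ex 365/Em 440; AC50 from a titration from 0.6 nM upwards.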

A short description of assay [2]: AP1 Signaling Pathway (AID 357; active = well fitted curve in either direction with a large enough effect, not every such curve was filed as active; note: % is set by controls: 0 for no effect and ±100 for the full control effect). Particulars: ME-180 AP-1-bla reporter, EGF-induced, beta-lactamase ratio, 5 h; at 7.69 µM (top of the series) unless noted. The gist of the method: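 Cells are seeded overnight, exposed to compound titrations and an EC50 level of EGF for 5 hours at 37 °C, then loaded with CCF4 dye for 2.5 hours. Beta-lactamase activity under the AP-1 element is read as a blue/green ratio.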

Assay [3] addresses Cytochrome P450 1A2 (Homo sapiens) (UniProt P05177). The assay can be described thus: p450-cyp1a2 (AID 410; calls by dose curve; note: potency is the fitted concentration of half-maximal effect). Particulars: recombinant CYP1A2, luciferin-ME demethylation, luminescence; series mostly up to 57 µM. The method in brief: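 20nM CYP1A2, 100uM Luciferin-ME (=Km), 100mM KPO4; cpd 10 min RT; +NADPH regen, 60 min RT; stop/detect 20 min; luminescence. Normalized to furafylline 57 uM = full inhibition.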

Assay [4] in a line: NFAT Signaling Pathway (AID 444; active = well fitted curve in either direction with a large enough effect, not every such curve was filed as active;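 note: carbachol stimulus at about its EC50 of 1 µM final; % is set by controls: 0 for no effect and ±100 for the full control effect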). Particulars: Jurkat NFAT-bla M1, carbachol, beta-lactamase ratio, 5 h; at 7.69 µM (top of the series) unless noted. The gist of the method: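 Jurkat cells carrying an NFAT-driven β-lactamase reporter and co-transfected muscarinic M1 receptor were treated with compound plus carbachol (1 uM final, an EC50 level) for 5 h at 37 °C. CCF4 loading followed for 1 h at RT; 460/530 nm ratio gave %activity.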

A short description of assay [5]: Stat Signaling Pathway (AID 446; active = well fitted curve in either direction with a large enough effect, not every such curve was filed as active;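 note: ME-180 cervical cancer cells given 40 pM IL-6 alongside compound; SIE-controlled beta-lactamase reporter measured as 460/530 nm FRET emission ratio; % is set by controls: 0 for no effect and ±100 for the full control effect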). Conditions: ME-180 SIE beta-lactamase reporter, IL-6 stimulated, 5 h; at 7.69 µM (top of the series) unless noted. The method in brief: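 Compound effects on IL-6-induced STAT reporter activity were measured in ME-180 cells. After overnight culture, cells were co-treated with 40 pM IL-6 for 5 hrs before beta-lactamase substrate loading at room temperature.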

Assay [6] has as its target Glucocorticoid receptor (Homo sapiens) (UniProt P04150). In words: GR-GFP Redistribution (AID 450;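 active = compounds whose dose series gives a full or clear partial fitted curve of increased nuclear translocation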; note: potency is the fitted concentration of half-maximal effect). Conditions: U2OS GR-GFP nuclear translocation, laser cytometry, 2 h.
For assay [7] the target is unchanged. The assay can be described thus: GR-EFC Redistribution (AID 451; calls by dose curve; note: potency is the fitted concentration of half-maximal effect). Particulars: CHO-K1 GR-EFC translocation, beta-gal luminescence, 2 h. The method in brief: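 CHO-K1 cells stably expressing nuclear-localized β-gal enzyme acceptor and GR fused C-terminally to the enzyme donor fragment; ligand-driven nuclear translocation restores β-gal by complementation. Compounds titrated up to 46 uM final, 2 h at 37 °C; luminescence read.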

Assay [8] concerns the target Mitogen-activated protein kinase 10 (Mus musculus) (UniProt Q61831). The assay can be described thus: JNK3 AlphaScreen Assay (AID 530; active = well fitted curve in either direction with a large enough effect, not every such curve was filed as active;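 note: kinase came from lysate of stimulated human HepG2 cells; signal reports phosphorylation of biotinylated GST-cJun 1-79 at Ser73 with 10 µM ATP; % is set by controls: 0 for no effect and ±100 for the full control effect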). Particulars: JNK3 lysate, c-Jun phosphorylation; series mostly up to 57.1 µM. The method in brief:
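Biotinylated GST-cJun(1-79) served as substrate for JNK3 in HepG2 lysates stimulated with IL-1beta and TNF-alpha. ATP was 10 uM final, pH 7.6. Ser73 phosphorylation was quantified by AlphaScreen (680 nm excitation).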
For orientation: Bead proximity is the source of the signal in Alpha formats.

Assay [9] deals with 3',5'-cyclic-AMP phosphodiesterase 4B (Homo sapiens) (UniProt Q07343). In words: qHTS Assay for Inhibitors of PDE-IV (AID 607; active = well fitted activation curve with a large enough effect in the main read-out, with a control signal flat, not every such curve was filed as active; note: % of control where 0% means no effect). Particulars: HEK293 ACTOne CNG channel cells, membrane potential fluorescence; series mostly up to 22.9 µM. The method in brief:
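ACTOne HEK293 cells carry a modified cAMP-gated CNG channel and express endogenous PDE4; plated 1000 cells/well, compounds up to 22.9 uM final. Membrane-potential dye fluorescence (ex 535/em 590) was read; parental cells received 10 uM forskolin + 100 uM RO 20-1724.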
For orientation: Quantitative high-throughput screening tests each substance at several concentrations.

Assay [10] can be described thus: Confirmation and Secondary Assay for Modulators of Hemoglobin Beta Chain Splicing at IVS2 654 locus (AID 910).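 Note: per-well total GFP intensity by laser scanning cytometry after 2-day treatment; % of control where 0% means no effect.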 Particulars: HeLa EGFP-654 splicing reporter, GFP fluorescence, 48 h; series mostly up to 38.3 µM. The method in brief: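 HeLa cells stably carrying EGFP interrupted by mutant beta-globin IVS2-654 intron (CMV-driven) were treated with compound for 2 days at 37C; corrected splicing was scored as total peak GFP intensity per well (488 nm excitation, 500-520 nm emission).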

Assay [11] is described as follows: Confirmation and Secondary Assay for Modulators of Hemoglobin Beta Chain Splicing at IVS2 705 locus (AID 930).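 Note: HeLa cells stably expressing the EGFP-705 splicing reporter; % of control where 0% means no effect.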 Conditions: HeLa EGFP-705 splicing reporter, GFP fluorescence, 48 h; series mostly up to 38.3 µM. The method in brief: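 Assay measures total GFP intensity per well in HeLa EGFP-705 cells after 2 days with compound; mis-splicing normally truncates EGFP, so fluorescence indicates corrected splicing.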

Assay [12] is described as follows: qHTS Assay for Lipid Storage Modulators (AID 1519; calls by dose curve). Conditions: Drosophila S3 cells, BODIPY lipid droplet/cell ratio, laser cytometry, cells loaded with oleic acid; for activity change, negative = inhibition: at 57.5 µM (top of the series). The method in brief:
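Cells seeded at 5,000 per well were treated with compounds over a concentration series and loaded with oleic acid (400 uM, as added). Lipid droplet fluorescence (488 nm excitation, 500-530 nm channel) was read by laser-scanning cytometry and normalized to 20 uM Triacsin C.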

Assay [13] concerns the target Ubiquitin carboxyl-terminal hydrolase 1 (Homo sapiens) (UniProt O94782). In words: Inhibitors of USP1/UAF1: Pilot qHTS (AID 504865).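 Note: rhodamine fluorescence freed from ubiquitin-rhodamine substrate followed over time; top concentration of the series differs between compounds; % is set by controls: 0 for no effect and ±100 for the full control effect; nearly all actives have a fitted effect of over 35% in size.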 Conditions: purified USP1/UAF1, Ub-rhodamine cleavage fluorescence; series mostly up to 54.9 µM. The gist of the method: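 1nM USP1/UAF1 + cpd, 15 min RT; start w/ Ub-Rho 150nM final; kinetic FL 480/540 nm, 6 reads q60 s. Buffer 50mM HEPES pH 7.8, 0.5mM EDTA, 1mM TCEP, 0.01% Tween-20, 0.1 mg/ml BSA.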

Assay [14] in a line: Primary qHTS for small molecule stabilizers of the endoplasmic reticulum resident proteome: Secreted ER Calcium Modulated Protein (SERCaMP) assay (AID 1508630). Note: % is set by controls: 0 for no effect and ±100 for the full control effect. Particulars: SH-SY5Y GLuc-SERCaMP (Gaussia luciferase released on ER calcium loss) secretion, thapsigargin, luminescence; series mostly up to 38.4 µM. The gist of the method: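 The SH-SY5Y reporter protocol was run at 3 concentrations up to 38.3 uM (primary) or 11 concentrations (follow-up): 16 h compound, 100 nM thapsigargin for 4 h, then extracellular luciferase luminescence.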

Assay [15] has as its target Cytochrome P450 3A4 (Homo sapiens) (UniProt P08684). The assay can be described thus: qHTS Assay for Activators of Cytochrome P450 3A4 (AID 885). Note: nearly all actives have a fitted effect of over 65% in size. Particulars: recombinant CYP3A4, Luciferin-PPXE luminescence, 60 min; series mostly up to 57.1 µM. The method in brief: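 CYP3A4 activity: Luciferin-PPXE O-dealkylation, 25uM substrate, 200mM KPO4, RT throughout. Read-out is luciferase luminescence; higher values reflect activation.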

The nature of assay [16]: qHTS Assay for Identification of Small Molecule Agonists for Hypoxia Response Element Signaling Pathway (AID 914; active = well fitted activation curve with a large enough effect in the signal ratio, with a control signal flat, not every such curve was filed as active; the % refers to the signal ratio; note: % of control where 0% means no effect). Conditions: ME-180 (cervical carcinoma) HRE-bla reporter, beta-lactamase ratio, CoCl2, 17 h; activation: stronger effect = higher value. The method in brief: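 Compounds in a titration series were added to ME-180 reporter cells alongside an EC50 level of CoCl2. After 17 hours, beta-lactamase activity was read as the 460nm/530nm emission ratio of CCF4, giving AC50 values.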

[17] abbreviates: measured here: cell count channel max response.
Setting [18] is: measured here: lipid channel max response.

Records with an inconclusive call do not appear. Activity calls are given as the source filed them. Unless noted, calls come from the whole dose curve; as a rule, active = well fitted curve in the direction sought with a large enough effect; inconclusive = small, poorly fitted or top-dose-only effect, or another doubt; inactive = no such curve, though single readings can be large; an effect the other way counts as inactive or inconclusive. A value given as a limit tells only on which side of the number the result lay.

Sequence of Cytochrome P450 1A2 (Homo sapiens) (P05177 whole entry, looked up): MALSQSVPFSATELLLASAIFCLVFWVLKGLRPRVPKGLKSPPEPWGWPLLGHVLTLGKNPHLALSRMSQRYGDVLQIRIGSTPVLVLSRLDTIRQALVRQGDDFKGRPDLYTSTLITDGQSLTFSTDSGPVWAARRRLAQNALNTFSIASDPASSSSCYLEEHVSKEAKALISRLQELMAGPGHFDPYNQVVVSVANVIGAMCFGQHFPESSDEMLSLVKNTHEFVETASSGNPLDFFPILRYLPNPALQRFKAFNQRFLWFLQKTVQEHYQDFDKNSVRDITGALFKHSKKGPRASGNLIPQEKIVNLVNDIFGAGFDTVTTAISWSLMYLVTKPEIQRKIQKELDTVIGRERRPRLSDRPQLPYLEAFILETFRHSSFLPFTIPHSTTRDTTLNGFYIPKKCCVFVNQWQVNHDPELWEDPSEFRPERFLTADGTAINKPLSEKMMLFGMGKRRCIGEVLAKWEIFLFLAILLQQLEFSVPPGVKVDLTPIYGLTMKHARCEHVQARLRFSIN
Sequence of Ubiquitin carboxyl-terminal hydrolase 1 (Homo sapiens) (O94782 whole entry, looked up): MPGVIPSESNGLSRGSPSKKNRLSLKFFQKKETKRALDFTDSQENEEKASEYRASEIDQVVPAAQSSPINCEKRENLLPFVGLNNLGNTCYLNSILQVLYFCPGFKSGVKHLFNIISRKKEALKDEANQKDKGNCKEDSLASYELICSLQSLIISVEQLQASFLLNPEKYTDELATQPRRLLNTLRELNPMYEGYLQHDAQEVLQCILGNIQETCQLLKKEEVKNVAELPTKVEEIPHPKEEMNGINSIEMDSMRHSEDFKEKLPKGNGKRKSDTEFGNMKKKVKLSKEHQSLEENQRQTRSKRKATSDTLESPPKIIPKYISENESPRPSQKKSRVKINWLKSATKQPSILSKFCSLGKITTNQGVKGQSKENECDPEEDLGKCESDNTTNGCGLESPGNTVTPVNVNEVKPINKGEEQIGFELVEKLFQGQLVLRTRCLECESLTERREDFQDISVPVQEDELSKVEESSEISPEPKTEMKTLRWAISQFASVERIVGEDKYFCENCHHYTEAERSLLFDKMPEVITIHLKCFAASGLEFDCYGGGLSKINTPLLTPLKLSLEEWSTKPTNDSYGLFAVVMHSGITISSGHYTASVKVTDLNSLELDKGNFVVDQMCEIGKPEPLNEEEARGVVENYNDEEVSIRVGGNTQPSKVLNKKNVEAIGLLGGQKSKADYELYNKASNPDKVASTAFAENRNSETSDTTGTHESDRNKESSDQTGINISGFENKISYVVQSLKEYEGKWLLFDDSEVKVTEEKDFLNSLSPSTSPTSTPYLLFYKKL
Sequence of Glucocorticoid receptor (Homo sapiens) (P04150 whole entry, looked up, the tested form may be a part): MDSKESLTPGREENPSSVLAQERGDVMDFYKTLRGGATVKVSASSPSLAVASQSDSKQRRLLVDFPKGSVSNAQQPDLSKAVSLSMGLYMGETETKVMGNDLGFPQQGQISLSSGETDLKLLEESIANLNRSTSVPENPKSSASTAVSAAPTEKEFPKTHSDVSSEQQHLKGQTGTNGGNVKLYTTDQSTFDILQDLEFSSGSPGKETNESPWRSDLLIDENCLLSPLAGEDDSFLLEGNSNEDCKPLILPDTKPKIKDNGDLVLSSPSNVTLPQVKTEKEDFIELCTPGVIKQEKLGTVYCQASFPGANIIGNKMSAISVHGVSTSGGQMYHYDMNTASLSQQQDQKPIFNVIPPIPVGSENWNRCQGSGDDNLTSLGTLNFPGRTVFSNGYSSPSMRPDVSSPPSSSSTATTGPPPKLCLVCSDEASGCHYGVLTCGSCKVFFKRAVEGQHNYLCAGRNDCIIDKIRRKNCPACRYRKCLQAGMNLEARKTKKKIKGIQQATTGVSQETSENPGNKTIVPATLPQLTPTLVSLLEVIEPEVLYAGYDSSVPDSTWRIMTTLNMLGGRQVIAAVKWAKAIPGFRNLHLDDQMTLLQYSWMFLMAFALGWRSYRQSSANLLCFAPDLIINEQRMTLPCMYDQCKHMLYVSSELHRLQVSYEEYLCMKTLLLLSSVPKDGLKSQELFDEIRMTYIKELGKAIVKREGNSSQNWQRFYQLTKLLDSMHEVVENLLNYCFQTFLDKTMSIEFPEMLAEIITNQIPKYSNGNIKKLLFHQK
Sequence of Cytochrome P450 3A4 (Homo sapiens) (P08684 whole entry, looked up): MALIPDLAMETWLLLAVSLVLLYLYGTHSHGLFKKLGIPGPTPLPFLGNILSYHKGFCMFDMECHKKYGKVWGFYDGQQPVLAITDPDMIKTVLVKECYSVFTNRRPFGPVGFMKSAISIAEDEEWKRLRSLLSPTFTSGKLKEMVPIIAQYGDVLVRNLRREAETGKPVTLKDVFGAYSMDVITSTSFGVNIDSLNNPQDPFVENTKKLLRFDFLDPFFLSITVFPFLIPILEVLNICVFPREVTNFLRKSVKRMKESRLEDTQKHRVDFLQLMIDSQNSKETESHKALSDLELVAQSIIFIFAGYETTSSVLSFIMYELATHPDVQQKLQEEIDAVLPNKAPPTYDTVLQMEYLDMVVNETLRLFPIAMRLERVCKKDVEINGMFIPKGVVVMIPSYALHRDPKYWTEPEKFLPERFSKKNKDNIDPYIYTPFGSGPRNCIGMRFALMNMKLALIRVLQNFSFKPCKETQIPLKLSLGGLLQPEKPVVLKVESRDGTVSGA
Sequence of Lysosomal acid glucosylceramidase (Homo sapiens) (P04062 whole entry, looked up): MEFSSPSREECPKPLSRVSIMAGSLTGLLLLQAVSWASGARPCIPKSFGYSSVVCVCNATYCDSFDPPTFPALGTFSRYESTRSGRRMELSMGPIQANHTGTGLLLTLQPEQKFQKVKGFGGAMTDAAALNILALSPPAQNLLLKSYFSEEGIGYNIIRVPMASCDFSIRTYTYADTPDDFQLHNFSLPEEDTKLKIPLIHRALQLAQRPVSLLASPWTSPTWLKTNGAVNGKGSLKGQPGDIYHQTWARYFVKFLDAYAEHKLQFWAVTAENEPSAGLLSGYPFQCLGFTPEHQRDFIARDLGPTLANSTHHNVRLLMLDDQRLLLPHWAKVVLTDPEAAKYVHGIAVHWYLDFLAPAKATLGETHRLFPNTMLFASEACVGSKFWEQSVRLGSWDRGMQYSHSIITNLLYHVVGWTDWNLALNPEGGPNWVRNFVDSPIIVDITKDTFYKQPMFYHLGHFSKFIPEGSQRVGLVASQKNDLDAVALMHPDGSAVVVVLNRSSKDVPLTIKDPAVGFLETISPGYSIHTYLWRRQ
Sequence of 3',5'-cyclic-AMP phosphodiesterase 4B (Homo sapiens) (Q07343 whole entry, looked up): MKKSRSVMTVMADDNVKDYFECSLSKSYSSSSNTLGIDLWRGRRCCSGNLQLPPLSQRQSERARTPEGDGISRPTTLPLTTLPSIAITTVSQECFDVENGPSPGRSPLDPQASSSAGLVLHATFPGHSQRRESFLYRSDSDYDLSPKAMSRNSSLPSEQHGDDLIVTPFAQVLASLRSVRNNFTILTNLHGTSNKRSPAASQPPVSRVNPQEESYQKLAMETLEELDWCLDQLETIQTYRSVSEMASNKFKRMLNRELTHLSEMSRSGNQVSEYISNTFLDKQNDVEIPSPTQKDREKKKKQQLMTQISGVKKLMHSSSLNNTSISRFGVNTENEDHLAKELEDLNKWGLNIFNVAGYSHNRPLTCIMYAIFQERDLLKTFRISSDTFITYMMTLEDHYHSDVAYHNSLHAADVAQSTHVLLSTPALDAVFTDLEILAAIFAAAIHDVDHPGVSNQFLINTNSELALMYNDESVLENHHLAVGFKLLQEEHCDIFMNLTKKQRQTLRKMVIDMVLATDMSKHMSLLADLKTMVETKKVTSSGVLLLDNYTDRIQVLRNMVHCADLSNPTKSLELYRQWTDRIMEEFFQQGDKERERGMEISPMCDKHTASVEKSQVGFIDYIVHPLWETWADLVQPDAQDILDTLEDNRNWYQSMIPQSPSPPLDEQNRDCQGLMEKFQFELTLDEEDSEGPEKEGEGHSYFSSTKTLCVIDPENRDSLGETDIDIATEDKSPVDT

For the molecule `CN1CCN(c2cc(-c3ccc(N(C)C)cc3)ncn2)CC1`, the Potency in [1] is > 11.4 µM (inactive); in assay [3], 2.51 µM (active); in assay [6], > 46 µM (inactive); in assay [7] it was > 46 µM (inactive). Also, the activity change, negative = inhibition in assay [2] was -7.42% (inactive); in [4], -7.21% (inactive); in [12], 8.21% (inactive). In addition, the activity, negative = inhibition in assay [5] was 2.2% (inactive). The call in assay [8], in assay [10] and in assay [11] was inactive. The Potency result in assay [9], in assay [13] and in [14] was “inactive” in each case. Further, the max response stood at 7.68% in [12] (setting [17]) and 16.4% in assay [12] (setting [18]).
For the molecule `CN(C)Cc1ccccc1-c1nc(NCc2ccccc2)c2ccccc2n1`, the Potency in assay [1] is > 11.4 µM (inactive); in assay [3], 1.26 µM (active); in assay [6], > 46 µM (inactive); in assay [7], > 46 µM (inactive). Besides, the activity change, negative = inhibition was 15.5% (inactive) in [2], -17.2% (inactive) in [4] and 5.53% (inactive) in [12]. Further, in assay [5], the activity, negative = inhibition is 4.49% (inactive). Also, the call in assay [8], in assay [10] and in [11] was inactive. The Potency entry in [15], in assay [13] and in assay [14] was “inactive” in each case. Moreover, the max response was 1.11% in assay [12] (setting [17]) and 6.16% in [12] (setting [18]).
Regarding `Cc1cnc(CNc2ccnc(-c3ccccc3Cl)n2)cn1`, the Potency in assay [1] is > 11.4 µM (inactive); in [3], 12.6 µM (active); in assay [6] it was > 46 µM (inactive); in assay [7], > 46 µM (inactive). For the same molecule, the activity change, negative = inhibition in assay [2] was -1.45% (inactive); in assay [4], -3.33% (inactive); in [12], 7.03% (inactive). In assay [5], the activity, negative = inhibition was 7.09% (inactive). Besides, the outcome in [8], in [10] and in assay [11] was inactive. Also, the Potency entry in assay [9], in assay [15], in assay [13] and in assay [14] was “inactive” throughout. The max response in assay [12] (setting [17]) was 7.84%; in assay [12] (setting [18]) it was 16.2%.
On to `COCCn1c(=O)c(C)nc2cnc(N3CCNCC3)nc21`, for which the Potency is > 11.4 µM (inactive) in assay [1], 10 µM (active) in assay [3], > 9.22 µM (inactive) in [6] and > 46 µM (inactive) in assay [7]. The activity change, negative = inhibition in assay [2] is -21.3% (inactive); in assay [4], -18.9% (inactive); in assay [12] it was 1.17% (inactive). Moreover, in [5], the activity, negative = inhibition is -2.95% (inactive). The outcome in assay [8] was inactive. In addition, the Potency entry in assay [9] and in [14] was “inactive” throughout. Further, the max response was found to be 4.65% in assay [12] (setting [17]) and 6.84% in [12] (setting [18]).
In the case of `COc1ccccc1-c1nccc(NCc2cnc(C)cn2)n1`, the Potency is > 11.4 µM (inactive) in [1], 12.6 µM (active) in [3], > 46 µM (inactive) in assay [6] and > 46 µM (inactive) in assay [7]. In addition, the values for the activity change, negative = inhibition in assay [2], in [4] and in assay [12] were 6.33% (inactive), 2.9% (inactive) and 11.7% (inactive), respectively. Moreover, in assay [5], the activity, negative = inhibition was 18.3% (inactive). Further, the molecule was classed as inactive in assay [8], in assay [10] and in assay [11]. Besides, the Potency result in [15], in assay [13] and in assay [14] was “inactive” in each case. For the same molecule, the activation in assay [16] was 3.22% (inactive). Further, the max response in [12] (setting [17]) is 16.8%; in assay [12] (setting [18]) it was 27.7%.
For `N#Cc1ccccc1-c1ccc2ncnc(N3CCNCC3)c2c1`, the Potency in assay [1] is > 11.4 µM (inactive); in [3], 3.98 µM (active); in assay [6] it was > 46 µM (inactive); in assay [7] it was > 46 µM (inactive). Also, the activity change, negative = inhibition is 6.5% (inactive) in [2], 17.9% (inactive) in assay [4] and 7.44% (inactive) in assay [12]. In [5], the activity, negative = inhibition is 2.26% (inactive). The outcome in assay [8], in [10] and in assay [11] was inactive. Besides, the Potency result in assay [9], in assay [15], in assay [13] and in assay [14] was “inactive” throughout. The max response in assay [12] (setting [17]) was 18.9%; in assay [12] (setting [18]), 26.9%.

Source of the values: PubChem BioAssay (NCATS).
